Results taken from PMC10668032, “Altered binding affinity of SIX1-Q177R correlates with enhanced WNT5A and WNT pathway effector expression in Wilms tumor”.
Over roughly 33,000 sequences, “e-score” has its median near -0.053; the highest 2% begin near 0.38. The sample holds the highest values, similar sequences and a random draw of the others, so the mix is not that of the screen.

Each sequence was assayed against T1, SIX1 homeodomain (reference allele) (human, UniProt Q15475 108-198) (assay: universal protein binding microarray; Universal all-10-mer PBM (8x60K, AMADID 030236), 300 nM GST-tagged protein, Alexa Fluor 488 anti-GST; buffer, salt, pH and temperature not stated (as in Berger); high values mean tight binding). Settings: protein: ivt; tags: N-terminal GST; dsDNA, one strand shown.
T1 sequence: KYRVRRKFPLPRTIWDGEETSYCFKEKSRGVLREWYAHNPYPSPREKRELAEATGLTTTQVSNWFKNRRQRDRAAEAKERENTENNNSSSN
Summary of the method: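 After in vitro transcription/translation, GST-tagged homeodomains were quantified against a recombinant GST standard curve by anti-GST western blot. They were then placed in duplicate at 300 nM final concentration on universal 'all 10-mer' protein binding microarrays of 8×60K format.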

Sequence | binding signal [E-score]
ATCGATCG | 0.256 ± 0.037
ACCGATCC | 0.382 ± 0.0237
ATCGTGGG | 0.163 ± 0.0327
AGGGGGAT | 0.376 ± 0.0175
CCGTGATC | 0.364 ± 0.0193
GAAACACC | 0.189 ± 0.0066
CCTGGATC | 0.251 ± 0.0575
ATCCCAAC | 0.189 ± 0.0265
GCTGATCC | 0.425 ± 0.0138
GCTATCAA | 0.312 ± 0.0869
CAATACGG | 0.178 ± 0.00369
GATACTTA | 0.401 ± 0.0667
GGATAACC | 0.297 ± 0.00525
ATCGTTTG | 0.196 ± 0.0542
ATTCGATA | 0.302 ± 0.0451
GACGATCC | 0.387 ± 0.0391
AGGTGTAC | 0.182 ± 0.0154
ACATATAC | 0.244 ± 0.0208
ATACACGA | 0.234 ± 0.00563
GCAGGATA | 0.329 ± 0.0306
GGTATTTA | 0.191 ± 0.035
ATCATGAG | 0.23 ± 0.0357
GCGCGATA | 0.379 ± 0.0395
ATATCGCC | 0.441 ± 0.0115
AAGGATCG | 0.349 ± 0.00351

Sequence | binding signal [E-score]
CGCATATA | 0.158 ± 0.0261
GAACCCGA | 0.19 ± 0.0702
CCCGTCTC | 0.205 ± 0.0534
CAAGATCA | 0.242 ± 0.0215
ATATACGC | 0.244 ± 0.0546
CGATCTAG | 0.1577 ± 0.00153
AGATCCCC | 0.384 ± 0.0161
CATATATC | 0.341 ± 0.0628
GTATCTGA | 0.355 ± 0.00568
GATACCCC | 0.4957 ± 0.00126
GGGGACAC | 0.161 ± 0.0585
AGATCTCC | 0.184 ± 0.0698
GATCGACC | 0.162 ± 0.12
TATCGGAA | 0.368 ± 0.0234
AGTATTGA | 0.193 ± 0.0395
GATGATCA | 0.315 ± 0.00602
CCCGTCTA | 0.159 ± 0.00699
CGAGTATC | 0.435 ± 0.0231
AGTGAGAT | 0.306 ± 0.0146
AGGTGGAT | 0.305 ± 0.034
GAGGTATA | 0.365 ± 0.0614
ACACCACA | 0.328 ± 0.0113
AGATAACG | 0.191 ± 0.042
CGCATCGA | 0.208 ± 0.103
ATACCTCG | 0.342 ± 0.0353

Sequence | binding signal [E-score]
ATCCCTCG | 0.337 ± 0.0323
CTATCCGA | 0.33 ± 0.00993
ATGATACA | 0.449 ± 0.0144
CTACACCA | 0.312 ± 0.0106
CGCGTATC | 0.424 ± 0.00815
ACGGTATC | 0.461 ± 0.00576
GTAGGATA | 0.355 ± 0.00663
CATGGTGA | 0.225 ± 0.035
GTATATAC | 0.316 ± 0.0323
ACCCGTAT | 0.391 ± 0.00477
ACTCATAT | 0.25 ± 0.0849
CCATCCGA | 0.218 ± 0.0511
CAAGATAC | 0.349 ± 0.0341
GGTTGATA | 0.384 ± 0.0228
ACTACTCG | 0.163 ± 0.00508
GTATAGTA | 0.285 ± 0.0663
CCATGATC | 0.293 ± 0.0102
TACGGATA | 0.401 ± 0.0137
GAGATAGC | 0.161 ± 0.0517
CACTAATA | 0.215 ± 0.00278
CGGTAATA | 0.23 ± 0.0198
TCACACCA | 0.195 ± 0.0562
ATACGTGC | 0.358 ± 0.0375
GGGGATCA | 0.4469 ± 0.0011
ATATGAAT | 0.19 ± 0.0448

Sequence | binding signal [E-score]
ATCGGATG | 0.252 ± 0.00376
CGATCAGA | 0.192 ± 0.0121
ATCTGTCC | 0.29 ± 0.0606
CGTGATCC | 0.41 ± 0.0121
AGGTGTAT | 0.377 ± 0.0149
AGGGATCG | 0.386 ± 0.0182
ACCATACC | 0.154 ± 0.0389
CCATCCGG | 0.235 ± 0.079
GGATCGAA | 0.267 ± 0.0826
CTATGATC | 0.302 ± 0.0116
ATCCATGA | 0.273 ± 0.0349
AAGGTATC | 0.472 ± 0.0103
CGGATACC | 0.476 ± 0.00619
ACGATCGT | 0.154 ± 0.0131
AGATAGGG | 0.263 ± 0.0607
CGACACCC | 0.439 ± 0.0379
CCATCCCC | 0.203 ± 0.0814
GGCGGGTA | 0.228 ± 0.0067
CTTTGATA | 0.331 ± 0.0715
GATCCCCC | 0.47 ± 0.0193
AGATGAGA | 0.224 ± 0.0832
AGCATATA | 0.239 ± 0.0331
CTAATACC | 0.285 ± 0.0649
AGAACACC | 0.179 ± 0.0208
GCGATATA | 0.399 ± 0.0347

Sequence | binding signal [E-score]
CAATATCG | 0.296 ± 0.0508
GGTGAGAA | 0.162 ± 0.0553
TAGATCTA | 0.175 ± 0.0374
GGAGATCC | 0.374 ± 0.0453
CTCATACC | 0.171 ± 0.00583
AGGATTAA | 0.243 ± 0.0865
AGACCTAT | 0.17 ± 0.0148
CATGATAG | 0.274 ± 0.0672
AGAGCGAT | 0.159 ± 0.0536
ATGTATAC | 0.325 ± 0.0321
ATCCCGCG | 0.323 ± 0.0328
ATGAAACC | 0.242 ± 0.0415
ATACTGAG | 0.286 ± 0.0205
CCCAAGCA | 0.263 ± 0.00886
CTATACGA | 0.1804 ± 0.000898
CGGTGTCA | 0.471 ± 0.00725
AGTAATAT | 0.236 ± 0.0691
ATATATTG | 0.238 ± 0.0753
ATCGATGG | 0.185 ± 0.0344
CGCGGATC | 0.365 ± 0.0314
CATAGATC | 0.249
CTTATCCA | 0.186 ± 0.0114
ATAGCCCC | 0.181 ± 0.0335
GCTATACC | 0.284 ± 0.0448
AATATCGT | 0.309 ± 0.0634

Sequence | binding signal [E-score]
CGATGATC | 0.379 ± 0.019
TGATCGCA | 0.171 ± 0.0248
TAGTGAGA | 0.203 ± 0.0506
AACACCAT | 0.173 ± 0.0172
GTAGATAC | 0.289 ± 0.0214
CATATAGC | 0.162 ± 0.0222
CAGGATCA | 0.386 ± 0.00253
AATCCGAT | 0.3407 ± 0.0025
GCAATATA | 0.16 ± 0.0581
ATCATGAT | 0.3975 ± 0.000976
CAGTATCG | 0.4353 ± 0.00267
TCACCTGA | 0.165 ± 0.00229
AAATATCT | 0.157 ± 0.0748
CGGGTCTC | 0.187 ± 0.0479
ATATCGAT | 0.411 ± 0.0335
CGTCTAAG | 0.193 ± 0.0194
AAACCCAT | 0.169 ± 0.00646
AAGGGTGT | 0.32 ± 0.00631
GAGGGATA | 0.412 ± 0.00552
ATGCCAGG | 0.161 ± 0.00747
CTATCGTA | 0.266 ± 0.0154
GAGCCATA | 0.183 ± 0.0105
GTGTGTGA | 0.174 ± 0.0383
ACCTATCG | 0.236 ± 0.0191
AGATCCGC | 0.333 ± 0.0252

Sequence | binding signal [E-score]
TATACCGA | 0.339 ± 0.026
ATACCATC | 0.384 ± 0.0257
TGATCCCA | 0.3763 ± 0.00132
AGTGGGAT | 0.333 ± 0.0228
AAGAGATA | 0.235 ± 0.141
ATTTAATA | 0.164 ± 0.0598
ATCATACA | 0.306 ± 0.0152
AATCCCTA | 0.185 ± 0.0203
TATAGCGA | 0.164 ± 0.0391
CCAGTATC | 0.407 ± 0.0315
CTGCGATC | 0.322 ± 0.0185
AGTATCAT | 0.473 ± 0.0218
ACTCAGGG | 0.266 ± 0.0829
ACTGATAG | 0.315 ± 0.0253
AGAGTGAG | 0.172 ± 0.0561
ATCGCCGA | 0.19 ± 0.0306
ATCCTACC | 0.299 ± 0.0201
AGGATAAA | 0.16 ± 0.041
GGTGTTTA | 0.203 ± 0.0284
GATCGGGA | 0.314 ± 0.0357
ATGATGCC | 0.157 ± 0.00805
CTAACACC | 0.213 ± 0.0035
ATATCCTA | 0.415 ± 0.027
CTCCAGGA | 0.161 ± 0.0145
